# Bioassay records as filed in PubChem.
# An excerpt weighted towards active compounds, which were near 19% of everything screened.
# IL-1B inflam inh: blocks inflammasome-driven IL-1 beta release; THP-1 LPS/ATP IL-1B secretion, AlphaLISA, 16 h; hits give low values; activity change, % at 57.5 µM; 4.7% of 360,000 active; AID 743279; in the data active = activity change below about -50%; inconclusive = mostly about -30% to -49%; note: % is set by controls: 0 for no effect and ±100 for the full control effect
#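 Secreted IL-1B measured by AlphaLISA bead assay after 16 h compound exposure of THP-1 cells; compounds (final up to 57.5 uM) added 1 h before LPS (250 ng/mL) and ATP (1.25 mM) stimulation; lower signal means less secretion.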
# TGFb SMAD3 inh: inhibitors of TGF-b signaling. HepG2 CAGA-GFP TGF-b/SMAD3 reporter, GFP fluorescence, 18 h; TGF-beta stimulated, 500 pg/mL final. Potency, µM (highest dose often 46.1 µM), without a hit: at the highest dose activity, negative = inhibition, hits mostly inhibitors. 1.2% of 410,000 active; note: potency is the fitted concentration of half-maximal effect; % is set by controls: 0 for no effect and ±100 for the full control effect; nearly all actives have a fitted effect of over 65% in size
#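 TGF-beta reporter screen: HEPG2 CAGA-GFP, 1% FBS, 500 pg/mL TGF-beta final, 18 h; per-cell GFP summed per well; curves fitted and categorized by class.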
# TDP1 cell CPT: growth inhibition of DT40 Tdp1-/-;hTDP1 cells with camptothecin (screen for TDP1 inhibitors). chicken DT40 Tdp1-/-;hTDP1 cells + 20 nM CPT, ATP luminescence, 48 h. Potency, µM (highest dose often 46.2 µM), without a hit: at the top dose activity change, negative = growth inhibition, usual class: inhibitors. 12% of 420,000 active; note: potency is the fitted concentration of half-maximal effect; % is set by controls: 0 for no effect and ±100 for the full control effect; nearly all actives have a fitted effect of over 55% in size
#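 Chicken DT40 Tdp1-/- cells stably complemented with human TDP1 were seeded at 400 cells/well in medium containing 20 nM camptothecin, exposed to pin-transferred compounds, and grown at 37 °C for at least 48 hr. Viability was read as ATP luminescence.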
# TDP1 cell noCPT: qHTS for Inhibitors of human tyrosyl-DNA phosphodiesterase 1 (TDP1): qHTS in cells in absence of CPT | DT40 Tdp1-/- hTDP1 cells, no CPT, ATP luminescence, 48 h | Potency, µM (highest dose often 46.2 µM), without a hit: at the highest dose activity change, negative = growth inhibition, most hits filed as inhibitors | 15% of 420,000 active; note: potency is the fitted concentration of half-maximal effect; % is set by controls: 0 for no effect and ±100 for the full control effect; nearly all actives have a fitted effect of over 55% in size
#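 DT40 Tdp1-/-;hTDP1 cells, no CPT (DMSO vehicle only), 400 cells/well; compounds pin-transferred; ≥48 hr, 37 °C; CellTiter-Glo 30 min RT dark, luminescence read.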
# HepG2 tox: HepG2 cytotoxicity, counter-screen for TGF-b inhibitors | 0.76% of 410,000 active | Potency, µM (top dose mostly 46.1 µM), without a hit: at the top dose activity change, negative = cytotoxicity, hits mostly cytotoxic | AID 588856 | HepG2 CAGA-GFP viability, ATP luminescence, 18 h; note: potency is the fitted concentration of half-maximal effect
#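 HepG2 CAGA-GFP cells (1000/well, DMEM with 1% FBS) received compound, then TGF-beta at 500 pg/mL final, and were incubated 18 hours at 37 degrees C. Viability was read by CellTiter-Glo luminescence. Media-only wells were set as complete cell-killing and DMSO as no toxicity.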
# TDP1 block: inhibitors of human tyrosyl-DNA phosphodiesterase TDP1. Q9NUW8. 0.28% of 350,000 active. AID 485290. Potency, µM (doses to about 130 µM), for the others: at the highest dose activity change, negative = inhibition, usual class: inhibitors. recombinant TDP1, AlphaScreen DNA substrate cleavage; note: potency is the fitted concentration of half-maximal effect; % is set by controls: 0 for no effect and ±100 for the full control effect; nearly all actives have a fitted effect of over 40% in size
# Target sequence (Q9NUW8 whole entry, looked up): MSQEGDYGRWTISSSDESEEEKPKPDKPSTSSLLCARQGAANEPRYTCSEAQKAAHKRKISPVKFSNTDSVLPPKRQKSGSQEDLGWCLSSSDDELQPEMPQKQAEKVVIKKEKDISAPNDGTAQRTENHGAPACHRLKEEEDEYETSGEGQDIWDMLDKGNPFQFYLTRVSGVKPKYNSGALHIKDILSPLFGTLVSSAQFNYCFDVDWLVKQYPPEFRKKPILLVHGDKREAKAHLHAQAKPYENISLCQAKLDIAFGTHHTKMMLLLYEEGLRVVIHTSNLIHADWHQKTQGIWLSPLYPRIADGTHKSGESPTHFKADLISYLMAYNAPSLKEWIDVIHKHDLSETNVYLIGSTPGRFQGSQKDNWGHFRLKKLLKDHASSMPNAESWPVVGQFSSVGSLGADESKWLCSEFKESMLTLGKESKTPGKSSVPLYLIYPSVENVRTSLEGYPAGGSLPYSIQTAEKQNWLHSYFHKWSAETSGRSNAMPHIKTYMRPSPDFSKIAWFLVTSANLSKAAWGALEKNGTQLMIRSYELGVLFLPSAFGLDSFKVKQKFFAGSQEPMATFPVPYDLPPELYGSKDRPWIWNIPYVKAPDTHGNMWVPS
#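 Enzyme-compound mixtures sat 15 min at room temperature, followed by a 5 min reaction with 15 nM final substrate and 10 min with AlphaScreen beads. Recombinant human Tdp1 was used at 1 nM final.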
# * = called active by the depositor; ? = inconclusive; . = no result shown; [ ] = remark or other dose. Unless noted, calls come from the whole dose curve; as a rule, active = well fitted curve in the direction sought with a large enough effect; inconclusive = small, poorly fitted or top-dose-only effect, or another doubt; inactive = no such curve, though single readings can be large; an effect the other way counts as inactive or inconclusive.
SMILES,IL-1B inflam inh,TGFb SMAD3 inh,TDP1 cell CPT,TDP1 cell noCPT,HepG2 tox,TDP1 block
Cn1c(=O)c2c(SCC(=O)N3CCN(c4ccccc4)CC3)nc(C3CC3)nc2n(C)c1=O,0,0%,13µM*,7.3µM*,-1%,.
CCc1ncc(CN2CCCC(C(=O)Nc3cccc(-c4cccc(C)c4)c3)C2)cn1 (centres undefined),-7,?,?,?,-24%,2%
COc1ccccc1NC(=S)N(Cc1ccco1)Cc1cc2cc(C)c(C)cc2[nH]c1=O,-54*,0%,4.1µM*,5.2µM*,10%,5%
Cc1cc(Cl)ccc1OCCCC(=O)N1CCN(S(=O)(=O)c2ccccc2)CC1,-87*,-22%,?,?,-37%,2%
CCOc1ccc(CCN2C(=O)C(=O)N([C@@H](CC(C)C)CN3CCC[C@H]3CN3C(=O)C(=O)NC[C@@H]3CC(C)C)C[C@@H]2CC(C)C)cc1,-28,.,?,?,.,.
CCCCCCCC[n+]1cccc(C(=O)N(CC)CC)c1,-6,16%,-26%,?,13%,-1%
COc1ccc(N(C)S(=O)(=O)c2ccc(Cl)c(C(=O)NCCc3ccc(Cl)cc3)c2)cc1,-56*,-36%,9.2µM*,12µM*,-12%,0%
CC1(C)Cc2c(cnn2-c2ccc(F)cc2)C(NC(=O)C2=NNC(=O)CC2)C1 (centres undefined),29,-6%,15µM*,?,0%,3%
Cc1ncc2c(c1CNC(=O)c1ccc3c(c1)OCO3)CCN(C(=O)c1scc3c1CCCC3)C2,.,.,7%[9.04 µM],-13%,.,.
Cc1nc2ccc(S(=O)(=O)NC(C(=O)N3CCCC3)C(C)C)cc2s1 (centres undefined),8,-2%,?,-26%,6%,5%
O=C(NC1CCCCCC1)c1ccc(CS(=O)Cc2cccc(Cl)c2)o1 (centres undefined),-29,5%,?,?,0%,2%
Cc1cc(=O)[nH]c2nc(N)ccc12,.,-6%,2%,10%,-1%,.
COc1ccc(S(=O)(=O)N2CCOCC2)cc1NC(=O)Cc1c(Cl)cccc1Cl,0,-6%,?,?,2%,-3%
COC(=O)C/C=C\[C@@H](C)[C@@H](/C=N\O[C@@H](C)c1cc(-c2c(C)cc(C)cc2C)no1)OC,.,.,.,.,.,-5%[21 µM]
FC(F)(F)c1cc(CN2CC3(CCNCC3)C2)cc(C(F)(F)F)c1,.,.,18µM*,7.3µM*,.,.
CCOC(=O)CC1C(=O)NCCN1C(=O)c1cccc(OC)c1 (centres undefined),4,-2%,16%,-3%,7%,.
CS(=O)(=O)N1CCC[C@@]2(CCN(Cc3ccc(C#N)cc3)C2)C1,.,.,5%,-8%,.,.
COc1ccc(-n2cccc2/C=C/[N+](=O)[O-])cc1,-103*,18µM*,2.3µM*,3.3µM*,-60%,11%
COc1cc(/C=C/[N+](=O)[O-])ccc1OC(=O)/C=C/c1ccc(F)cc1,?,-9%,3.3µM*,2.3µM*,6%,.
Cc1ccc(C(=O)N/N=C/c2ccc(-c3ccc(Br)cc3[N+](=O)[O-])o2)o1,-85*,-5%,?,?,-29%,4%
Cc1cccc(-n2ncc3c2CCCC3NC(=O)c2ccc[n+]([O-])c2)c1C (centres undefined),20,-17%,12µM*,?,-12%,0%
Cc1ccsc1C(=O)NCCc1nnc2ccccn12,-2,7%,2%,-2%,1%,-1%
NC(=O)c1cccn1Cc1cccc(Cl)c1,20,8%,21µM*,?,-2%,7%
Cc1ccc(S(=O)(=O)NC2CCCCC2)c(C)c1NS(C)(=O)=O,-8,-13%,-3%,-14%,-3%,8%
c1ccc2c(c1)oc1c(NCCCn3ccnc3)ncnc12,17,-13%,?,-23%,8%,6%
SMILES,IL-1B inflam inh,TGFb SMAD3 inh,TDP1 cell CPT,TDP1 cell noCPT,HepG2 tox,TDP1 block
O=C(CSC1CC(=O)N(c2ccc(C(=O)O)cc2)C1=O)Nc1ccc2ccccc2c1 (centres undefined),-3,14%,?,?,5%,-1%
Cc1ccc(NC(=O)CSc2ncccn2)cc1F,-15,-8%,1%,-2%,-9%,4%
CS(=O)(=O)c1ccc(C(=O)N2CCN(C(=O)c3ccco3)CC2)cc1,14,12%,2%,12%,9%,6%
CCOC(=O)/C(=N\Nc1ccccc1Cl)N1CCN(C)CC1,-58*,7%,?,?,-2%,-1%
N/C(Cc1ccc([N+](=O)[O-])cc1)=N\OC(=O)c1ccc2ccccc2c1,3,23%,9.2µM*,?,-31%,8%
OC(COc1ccc2cc(Br)ccc2c1)CN1CCCC1 (centres undefined),-5,?,?,23µM*,-100%,5%
CN1CCN(NC(=O)Nc2cc(Cl)cc(Cl)c2)CC1,?,-22%,?,?,-20%,3%[56.1 µM]
CC(C)Oc1ccc(-c2cc(C(=O)NCCN3CCOCC3)c3ccccc3n2)cc1,7,7%,?,?,2%,8%
COc1cc(/C=N/NC(=O)c2cc(-c3ccccc3Cl)nc3ccccc23)cc(OC)c1O,-10,-32%,?,6.5µM*,5%,.
COc1ccc2c(c1)c(CC(=O)NCc1cc([N+](=O)[O-])ccc1O)c(C)n2C(=O)c1ccc(Cl)cc1,0,?,-26%,?,-32%,7%
O=C(N/N=C/c1ccc(O)cc1)c1csc2ccccc12,-5,45%,?,0.26µM*,21%,0%
CSc1nc2ccc(NC(=O)COc3ccccc3F)cc2s1,26,2%,-14%,?,-18%,-1%
Cn1ccc2c(-c3ccc(CO)cc3)cc3c(c21)C1CCC3C1 (centres undefined),38,-23%,18µM*,?,-5%,.
Cc1ccc([N+](=O)[O-])c(OCCCN2CCCCCC2)c1,-7,13%,?,?,-1%,5%
CN(Cc1ccccc1)C(=O)C1CCN(S(=O)(=O)c2cccc3nsnc23)CC1,-14,9%,?,?,4%,5%
COc1ccccc1N1CCN(S(=O)(=O)c2c(C)sc3ncn(CC(=O)N(C)c4ccc(Cl)cc4)c(=O)c23)CC1,.,-27%,18µM*,16µM*,-12%,9%
COC(=O)C1=C(N)Oc2cc(C)n(Cc3ccccc3)c(=O)c2C1c1ccccc1 (centres undefined),-29,-4%,-8%,7%,-26%,5%
